By AC50 is commonly meant the midpoint of the concentration-response curve, whichever way the signal moves.

Active and inactive are the calls of the source. Rule for the calls: active = hit-call score of the fitted dose curve at least 0.9, where 1 is the maximum; inactive = score below 0.9.

Read-out in this test: 3-Hydroxy-3-Methylglutaryl-CoA Synthase 2 (HMGCS2), HMGCS2 (gene 3158)
Briefly: LTEA_HepaRG_HMGCS2: Life Technologies and Expression Analysis (LTEA) Assay for 3-Hydroxy-3-Methylglutaryl-CoA Synthase 2 (HMGCS2) using HepaRG (AID 2283504). The note with it: mRNA level, 48 h; actives raise or lower the signal. As to the method: LTEA_HepaRG is a cell based, multiplexed-readout assay that uses HepaRG, a human liver cell line, with measurements taken at 48 hours after chemical dosing on a 96-well plate.LTEA_HepaRG_HMGCS2 is one of 102 assay component(s) measured in the LTEA HepaRG cell culture assay. It is a marker of Steatosis.Data from the assay component LTEA_HepaRG_HMGCS2 was analyzed into 1 endpoint. This assay endpoint, LTEA_HepaRG_HMGCS2, was analyzed with bidirectional fitting relative to DMSO as the negative control and baseline of activity. Using a type of inducible reporter, measures of mRNA induction for gain or loss-of-signal activity can be used to understand regulation of transcription factor activity. To generalize the intended target to other relatable targets, this assay endpoint is annotated to the lyase intended target family, where the subfamily is HMG-CoA synthase.
A total of 1060 chemcials from the ToxCast library were tested in eight-point concentration-response experiments. Cell culture and cytotoxicity assays were conducted at Thermo Fisher Scientific's Custom Services facility (Madison, WI). A single lot of human HepaRG cells (Thermo Fisher Scientific, Frederick, MD) was used for the cell culture experiments. 96-well format collagen type I coated plates of human HepaRG cells were prepared using established methods. Briefly, cryopreserved HepaRG cells were thawed, plated at a density of approximately 100,000 cells/well in HepaRG Thaw, Plate, and General Purpose media (HPRG770, Thermo Fisher Scientific), and incubated for 48 hours. 0.5% DMSO was selected as vehicle control to balance the requisite need of DMSO in HepaRG cultures to maintain differentiation (for example, baseline metabolism, proportions of hepatocytes vs. cholangiocytes), while enabling further hepatic receptor pathway activation (for example, PXR and CAR) in response to chemical exposure. 48 hours after plating, the culture medium was replaced with HepaRG Serum-Free Incudtion Media. Cells were exposed to each test chemical in duplicate and maintained in CO2 incubators for another 48 hours. Chemical plates were thawed to room temperature and 200x concentrations of treatment groups were prepared. 8-point conentration-reponse curves were made with the highest exposure at 100 uM, followed by half-log dilutions, all in 0.5% DMSO. Each test plate contained variouse controls, induction positive controls (1mM phenobarbital), cytotoxicity positive controls ([…] aflatoxin B1), vehicle controls (0.5% DMSO), and total lysis controls (0.5% DMSO). Cell morphology images were taken using an Essen IncuCyte FLR automated microscope, with six 96-well plates imaged in about 24 minutes. Images were captured and exported and JPEG files. Spent culture media was transfered to black-well plates for the LDH assay, and remaining media was sorted at -80 C for later use. Cells were treated with RLT buffer and frozen until shipped for gene expression analysis. Total RNA was isolated from the cell suspension in 75 uL of Buffer RLT (Qiagen, Germantown, MD 20874) by Quintiles/Expression Analysis (Durham, NC) using a custom isolation procedure. Total RNA from each plate well was transferred to a preamplification plate. Fluidigm's 96.96 Dynamic ArrayTM (Fluidigm, Amsterdam, the Netherlands) technology was used for gene expression analyses by quantitative reverse transcription polymerase chain reaction (qRT-PCR, performed by Quintiles/Expression Analysis, Durham, NC)89. Standard TaqManTM Assays (Applied Biosystems/ThermoFisher Scientific, Foster City, CA) were used to assess the expression of 93 genes selected based on their selectivity and sensitivity to important hepatic receptors known to be modulated by environmental chemicals; importance in human hepatocyte functionality; and hepatotoxicity. […]
Turning to `CN(C)C(=S)S`, the call was inactive.
Regarding `CCCCCCCCCCCCc1cccc(S(=O)(=O)O)c1`, the half-maximal activity concentration (AC50) was 37.9 µM (active).
With `CC(C)(C)c1ccccc1O`, the compound was classed as inactive.
`OCCN(CCO)CCO`: the outcome was inactive.
Take `CC(C)O.CC(C)O.OCCN(CCO)CCO.OCCN(CCO)CCO.[Ti]`: the compound was classed as inactive.
For the compound `Clc1cccc(Cl)c1Cl`, the compound was classed as inactive.
For the compound `Cc1cc(C)cc(C)c1`, the call was inactive.
Regarding `Clc1cccc(Cl)c1`, the result was inactive.
`O=C(N[C@H]1CN2CCC1CC2)c1ccc2c(c1)OCCO2`: the outcome was inactive.
Take `COc1ccccc1N`: the compound was classed as inactive.
Take `Oc1c(Cl)cc(Cl)cc1Cl`: the call was inactive.
Turning to `Oc1cc(Cl)c(Cl)cc1Cl`, the result was inactive.
On to `O=C(O)C1(c2ccc3c(c2)OC[C@H](Cc2ccc(-c4ccccc4)cc2)[C@H]3O)CCCC1`, for which the call was inactive.
Still for that read-out and setting: as for `N#Cc1cccnc1`, the entry is “inactive”.

(Values after PubChem BioAssay (EPA / NIEHS).)
